Among the data in PubChem BioAssay (Tox21) are Potency values, retold here.

Several values for one entry are separate records, joined by “and”; a condition that tells them apart may be missing. Identical values can stand only once. Inconclusive results are not listed. Where a call stands in place of a potency, no number is given. Some structures have more than one record in an assay (separate samples or runs), and their calls can disagree. Activity calls are given as the source filed them. Calls follow the shape of the dose curve; as a rule, active = well fitted cell-killing curve with a large enough effect in the repeat runs; inconclusive = weak or mixed curves, or effect the other way; inactive = flat fitted curve, though single readings scatter.
Potency is read from the fitted curve at half-maximal effect.

The assay is described as follows: qHTS RealTime-Glo MT Cell Viability Assay in HEK293 cells - 24 hour (AID 1224886). Also: nearly all actives have a fitted effect of over 50% in size. As to conditions: RealTime-Glo luminescence; series mostly up to 76.8 µM. An excerpt:
National Center for Advancing Translational Sciences [NCATS]
NIH Chemical Genomics Center [NCGC]
U.S. Environmental Protection Agency [EPA]
National Institutes of Environmental Health Sciences [NIEHS]
National Toxicology Program [NTP]
U.S. Food and Drug Administration [FDA]
Measure of cell viability is critical in the cell-base assay. Analysis of cell viability is necessary for the characterization of cell responses to cytotoxic drugs and environmental stress. A RealTime-Glo MT Cell Viability Assay to monitor cell viability in real time of continues cell culture during 40 hours of compound treatment was used to screen Tox21 10K library compounds in Hek293 cells. The RealTime-Glo MT Cell Viability Assay is a nonlytic, homogeneous, bioluminescent method to measure cell viability in real time using a simple, plate-based method. The assay involves adding NanoLuc luciferase and a cell-permeant prosubstrate to cells in culture. Viable cells reduce the proprietary prosubstrate to generate a substrate for NanoLuc luciferase. This substrate diffuses from cells into the surrounding culture medium, where it is rapidly used by the NanoLuc Enzyme to produce a luminescent signal. The signal correlates with the number of viable cells, making the assay well suited for cytotoxicity studies.
Tox21 Assay Protocol Summary:
The mixture of Hek293 cell suspension and reagents were dispensed at 600cells/6 ul/well in 1536-well tissue culture treated black solid bottom plates using a Multidrop dispenser. After the assay plates were incubated at a 37 C/5% CO2 incubator for 5 hours, 23 nL of compounds dissolved in DMSO, positive and negative controls was transferred to the assay plate by a pintool work station. The plates were incubated at 37 C for 40 hours. The luminescence intensity were measured at 0h, 8h, 16h, 24h, 32h and 40h time points using ViewLux plate reader during compound treatment.
On to `FC(Cl)(Cl)Cl`, for which the Potency entry was “inactive”.

`C[As+](C)(C)CC(=O)[O-]`: the Potency entry was “inactive”.

In the case of `CC(=O)Nc1ccc2c(c1)Cc1ccccc1-2`, the Potency entry was “inactive”.

`Oc1ccc2ccc3cccc4ccc1c2c34`: the Potency was 15.5 µM (active).

For `[Cl][Sn]([c]1ccccc1)([c]1ccccc1)[c]1ccccc1`, the Potency was 0.262 µM (active).

On to `O=C(O)COc1nc(Cl)c(Cl)cc1Cl`, for which the Potency entry was “inactive”.

As for `CC(C)CBr`, the Potency entry is “inactive”.

As to `CCC(C)c1cc(C(C)(C)C)cc(-n2nc3ccccc3n2)c1O` (stereo not given), the Potency entry was “inactive”.

As for `Clc1ccc(C(c2ccc(Cl)cc2)C(Cl)(Cl)Cl)cc1`, the Potency was 39.2 µM (active) and 43.6 µM (active).

Consider `Oc1ccc(I)cc1`, for which the Potency result is “inactive”.

For the compound `COc1ccc(OC)c(CC(C)N)c1` (stereo not given), the Potency entry was “inactive”.

For `S=C(SSC(=S)N1CCCCC1)N1CCCCC1`, the Potency is 13.4 µM (active).

For `Cc1cc(C)c(C2=C(OC(=O)CC(C)(C)C)C3(CCCC3)OC2=O)c(C)c1`, the Potency entry was “inactive”.

Regarding `CC(C)(C)c1ccc(CSc2cnn(C(C)(C)C)c(=O)c2Cl)cc1`, the Potency is 0.0389 µM (active).

With `CC(C)CC(C)Nc1ccc(Nc2ccccc2)cc1` (stereo not given), the Potency was 21.5 µM (active).

`C=COCCCl`: the Potency result was “inactive”.

Turning to `OC(Cc1ccccc1Cl)(Cn1cncn1)C1(Cl)CC1` (stereo not given), the Potency is 54.9 µM (active).

As to `CCCN(CCC)c1c([N+](=O)[O-])cc(S(N)(=O)=O)cc1[N+](=O)[O-]`, the Potency was 23.3 µM (active).

With `CCCCCCCCCBr`, the Potency entry was “inactive”.

Take `CC(C)(O)c1cnn2c(-c3ccc(F)c(-c4c(F)cccc4C#N)c3)cnc2n1`: the Potency was 5.49 µM (active).

For `Clc1ccc(-c2ccccc2)cc1`, the Potency entry was “inactive”.

On to `Nc1ccccc1C(=O)OC/C=C/c1ccccc1`, for which the Potency is 24.6 µM (active).

As for `CC(C)(COCC1CO1)COCC1CO1` (stereo not given), the Potency entry was “inactive”.

As to `CCCCCCCCCCCCCCCC[n+]1ccccc1`, the Potency is 9.52 µM (active) [middle of 4 runs].

Consider `c1ccc2cc3c(cc2c1)-c1cccc2cccc-3c12`, for which the Potency result was “inactive”.

Consider `O=CC(Br)(Br)Br`, for which the Potency is 2.45 µM (active).

On to `O=c1[nH]c2ccccc2n1CCCN1CCC(n2c(=O)[nH]c3cc(Cl)ccc32)CC1`, for which the Potency was 9.52 µM (active).

For the compound `Clc1ccc(C(c2ccccc2Cl)C(Cl)(Cl)Cl)cc1` (stereo not given), the Potency is 49.3 µM (active) and inactive.

As for `Nc1ccc(Cc2ccc(N)c(Cl)c2)cc1Cl`, the Potency was 26.6 µM (active).

On to `ClC1=C(Cl)C2(Cl)C3C(Cl)C=CC3C1(Cl)C2(Cl)Cl` (stereo not given), for which the Potency is 43.8 µM (active) and 49 µM (active).

For the compound `CCOCCOC(C)=O`, the Potency entry is “inactive”.

For the compound `C[C@]12CC[C@H]3[C@@H](CCC4=CC(=O)CC[C@@]43C)[C@@H]1CC[C@@H]2O`, the Potency was 54.6 µM (active).

On to `Cn1[nH]nnc1=S`, for which the Potency result is “inactive”.

Turning to `NC(=O)CCl`, the Potency result was “inactive”.

On to `CCCCN(CCCC)C(=S)[S-].CCCCN(CCCC)C(=S)[S-].[Zn+2]`, for which the Potency was 11 µM (active).

For `CCCCOCN(C(=O)CCl)c1c(CC)cccc1CC`, the Potency entry is “inactive”.

Turning to `ClC1=C(Cl)[C@]2(Cl)[C@H]3[C@H]([C@H]4C=C[C@H]3C4)[C@@]1(Cl)C2(Cl)Cl`, the Potency result was “inactive”.

As to `COS(=O)(=O)c1ccc(C)cc1`, the Potency result is “inactive”.

Regarding `O=c1oc2ccccc2c(O)c1Cc1c(O)c2ccccc2oc1=O`, the Potency result was “inactive”.

Turning to `ClC1=C(Cl)[C@]2(Cl)[C@@H]3[C@@H]4C[C@@H]([C@H]5O[C@@H]45)[C@@H]3[C@@]1(Cl)C2(Cl)Cl`, the Potency is 21.9 µM (active).
